According to ChEMBL document CHEMBL3988442, “University of Dundee, Small-Polar-MMV Screening Library” (2021):
The campaign covered roughly 66,000 compounds. About 960 (1.5%) showed an effect of 50% or more. The list comes from a sample in which strong results are over-represented; it also holds similar structures and randomly drawn compounds.

System: Trypanosoma brucei
Assay: Trypanosoma brucei 72 hour study
Type: functional, organism-based
Design: scale not given: in the data most compounds retested in dose-response had high values

## Cc1csc(C(=O)N2CCCC(c3[nH]ncc3S(C)(=O)=O)C2)c1 (stereo not given)
30.3 µM, […]
  Percent Effect: 68.17%

## Cc1ccsc1C(=O)N1CCCC(c2[nH]ncc2S(C)(=O)=O)C1 (stereo not given)
30.3 µM, […]
  Percent Effect: -15.29%

## Cc1ccc(C(=O)N2CCCC(c3[nH]ncc3S(C)(=O)=O)C2)s1 (stereo not given)
30.3 µM, […]
  Percent Effect: -30.56%

## COCCN1CCC2(CC1)CN(C(=O)c1cccs1)CCO2.O=C(O)C(F)(F)F
30.3 µM, […]
  Percent Effect: -16.53%

## CN(C)CCO[C@H]1CN(C(=O)c2cccs2)[C@@H]2COC[C@H]12.O=C(O)C(F)(F)F
30 µM, 30.03 µM
  Percent Effect: 4.197%

## CC(Nc1nc2c(cnn2C)c(=O)[nH]1)c1ccc2c(c1)CCCC2 (stereo not given)
30.3 µM, […]
  Percent Effect: 35.38%

## CCC(=O)Nc1ccc(C(C)Nc2nc3c(cnn3C)c(=O)[nH]2)cc1 (stereo not given)
30.3 µM, […]
  Percent Effect: 99.39%

## CC(C)Sc1ccc(C(C)Nc2nc3c(cnn3C)c(=O)[nH]2)cc1 (stereo not given)
30.3 µM, […]
  Percent Effect: 62.45%

## Cc1ccc(C(C)N(C)Cc2nc3c(cnn3C)c(=O)[nH]2)cc1 (stereo not given)
30 µM, 30.03 µM
  Percent Effect: 18.7%

## CC(Nc1nc2c(cnn2C)c(=O)[nH]1)c1ccccn1 (stereo not given)
30.3 µM, […]
  Percent Effect: -31.46%

## CC(Nc1nc2c(cnn2C)c(=O)[nH]1)c1ccc(F)cc1 (stereo not given)
30.3 µM, […]
  Percent Effect: -23.37%

## CSCC[C@H](N)c1nnc(SCC(=O)Nc2ccc(Br)cc2)o1.Cl
30 µM, 30.03 µM
  Percent Effect: -43.15%

## CC(CNC(=O)c1ccc(F)cc1I)N1CCCC1 (stereo not given)
30.3 µM, […]
  Percent Effect: 0.5476%

## COCCC(=O)NCCn1nc(C2CCNC2)c2cccnc21.Cl (stereo not given)
30.3 µM, […]
  Percent Effect: -11.01%

## Cc1nc(CN2CCC(O)(c3ccccc3F)CC2)c2ccccn12.O=C(O)CC(O)(CC(=O)O)C(=O)O
30.3 µM, […]
  Percent Effect: -5.12%

## Cc1cccc(C)c1NC(=O)c1cc(S(N)(=O)=O)c(C)o1
30 µM, 30.03 µM
  Percent Effect: -12.34%

## Cc1nc(C2(O)CCCNCC2)sc1CCOc1ccc(F)c(F)c1.Cl (stereo not given)
30.3 µM, […]
  Percent Effect: 101.7%

## Cc1nccc(CNC(=O)NCCOc2ccc(F)c(F)c2)n1
30.3 µM, […]
  Percent Effect: 8.406%

## Cc1cc(CNC(=O)NCCOc2ccc(F)c(F)c2)on1
30 µM, 30.03 µM
  Percent Effect: -38.02%

## CC1(C(=O)NCc2cccnc2Oc2ccc(F)c(F)c2)CCCNC1 (stereo not given)
30 µM, 30.03 µM
  Percent Effect: -31.1%

## Cn1cc(CNC(=O)NCCOc2ccc(F)c(F)c2)cn1
30 µM, 30.03 µM
  Percent Effect: -10%

## CCC(CN1CCCC1)NC(=O)Cc1c(C)[nH]c2c(C)cc(C)cc12.O=C(O)CC(O)(CC(=O)O)C(=O)O (stereo not given)
30.3 µM, […]
  Percent Effect: 9.843%

## Cc1ccc(CN2CCCn3nnc(COCC4CC4)c3C2)s1.O=C(O)C(F)(F)F
30 µM, 30.03 µM
  Percent Effect: 22.43%

## CN(C)CCCN(Cc1ccco1)Cc1ccnn1C1CCCCO1.O=C(O)CC(O)(CC(=O)O)C(=O)O (stereo not given)
30.3 µM, […]
  Percent Effect: -21.72%

## O=C(O)C(F)(F)F.O=C(c1ccncc1)N1CCOC2(CCCN(c3nncs3)C2)C1 (stereo not given)
30.3 µM, […]
  Percent Effect: -64.64%

## CN(C)S(=O)(=O)N1CCC(c2cccc(Cc3ccccc3Cl)n2)CC1
30.3 µM, […]
  Percent Effect: -38.96%

## Cc1ccc(-c2nc(CN(Cc3cccs3)CC3CCCO3)no2)cc1 (stereo not given)
10 µM
  Percent Effect: -10.74%
30.3 µM, […]
  Percent Effect: 9.515%

## Cc1ncoc1C(=O)N1C[C@H]2CCC[C@@]2(COCc2cccnc2)C1.O=C(O)C(F)(F)F
30 µM, 30.03 µM
  Percent Effect: 18.22%

## Cn1nnc2c1CCN(CC1CC1)C2COCc1ccccc1.O=C(O)C(F)(F)F (stereo not given)
30 µM, 30.03 µM
  Percent Effect: 17.54%

## CO[C@@H]1CC[C@H]2[C@H]1OCCN2Cc1ccc(F)c(F)c1.O=C(O)C(F)(F)F
30.3 µM, […]
  Percent Effect: -7.78%

## CC(C)NC(=O)N1CCOC2(CCCN(c3ncccc3F)C2)C1.O=C(O)C(F)(F)F (stereo not given)
30.3 µM, […]
  Percent Effect: -41.85%

## CC(C)CCN(C)Cc1nc2c(cnn2C)c(=O)[nH]1
30.3 µM, […]
  Percent Effect: 0.4486%

## CC(C)CNC(=O)[C@H]1CCS(=O)(=O)[C@@H]2CN(Cc3ccc(Cl)cc3)C[C@H]12.O=C(O)C(F)(F)F
30 µM, 30.03 µM
  Percent Effect: 63.22%

## CN(C)c1ccc(CNC2=NCCCN2)cc1.I
30.3 µM, […]
  Percent Effect: 99.22%

## CC(C)(C)c1cc(CN2C[C@H]3CC[C@@H]2CN(Cc2cscn2)C3)n[nH]1
30 µM, 30.03 µM
  Percent Effect: 14.03%

## CN(C)C(=O)c1cnc2n1CCN(Cc1ccccc1)C2.O=C(O)C(F)(F)F
30 µM, 30.03 µM
  Percent Effect: -11.93%

## CO[C@H]1CCN(c2nnc(C)s2)C[C@@H]1Cc1ccccc1.O=C(O)C(F)(F)F
30.3 µM, […]
  Percent Effect: 12.72%

## CC1N(c2cnn(C)c2)C(=O)COC12CCN(c1ncccn1)CC2.O=C(O)C(F)(F)F (stereo not given)
30.3 µM, […]
  Percent Effect: -2.456%

## Cn1ccnc1C(=O)N1CCC2(CCN2c2ncccn2)C1.O=C(O)C(F)(F)F (stereo not given)
30.3 µM, […]
  Percent Effect: -37.97%

## Cc1nc[nH]c1CN1CCN(C(=O)C2(C)CC2)[C@H]2CS(=O)(=O)C[C@H]21
30 µM, 30.03 µM
  Percent Effect: 1.317%

## Cc1cnn(C2CCCN(C(=O)Cc3c(C)nn(C)c3C)C2)c1 (stereo not given)
30.3 µM, […]
  Percent Effect: -16.8%

## COCCN1CCC(CNC(=O)Nc2ccc(SC(F)(F)F)cc2)C1 (stereo not given)
30.3 µM, […]
  Percent Effect: 90.18%

## Cn1cc(CN2CCC(F)(F)C3(CCN(c4cccc(F)c4)C3)C2)cn1 (stereo not given)
30.3 µM, […]
  Percent Effect: 99.39%

## CN1CCN(Cc2cnc3n2CCN(Cc2cccnc2)CC3)CC1.O=C(O)C(F)(F)F.O=C(O)C(F)(F)F.O=C(O)C(F)(F)F
30.3 µM, […]
  Percent Effect: -39.08%
